Rows were chosen to be rich in hits. Some 2.9% of all compounds tested hit in one or more screens of this group.
Mcl1-Bid inh: disrupts binding of human Mcl-1 to Bid peptide; Q07820; TR-FRET Mcl-1/Bid-Dy647 peptide binding, 1536-well; inhibition, % at 21.7 µM; actives 0.97% (n = 220,000); AID 1021;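 active = compounds that cut the binding signal by more than half at the single screening dose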;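 note: His-tagged Mcl-1 with europium anti-His antibody binding Bid BH3 peptide; 0% = Mcl-1 plus peptide wells and 100% = peptide-only wells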
Pf gametocyte: kills late stage P. falciparum gametocytes; AID 743093; actives 0.065% (n = 150,000); P. falciparum stage V gametocytes, ATP luminescence, 24 h; inhibition, % at 10.9 µM;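 active = inhibition above the mean plus 3 SD of compounds within the control limits, set per campaign, cut at about 38% in these data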;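 note: 0% = DMSO wells and 100% = medium only without gametocytes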
Mcl1 Noxa PPI: Mcl-1/Noxa interaction inhibition; AID 1022; actives 1.5% (n = 220,000); TR-FRET Mcl-1/Noxa peptide binding, 2 h; inhibition, % at 21.7 µM;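 active = compounds that cut the protein-peptide binding signal by more than 50% relative to plate controls in a single-dose test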;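 note: His-tagged Mcl-1 with rhodamine Noxa BH3 peptide and terbium anti-His antibody; 0% = Mcl-1 plus Noxa peptide wells and 100% = peptide-only wells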
14-3-3 Bad PPI: disrupts binding of bovine 14-3-3 zeta to phospho-Bad peptide; P63103; TR-FRET 14-3-3zeta/Dy647-pBad peptide displacement, 1 h; inhibition, % at 21.7 µM; actives 0.71% (n = 220,000); AID 781;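 active = inhibition above about 70%, limit read from the data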;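 note: 0% = full 14-3-3 plus peptide FRET controls and 100% = background without 14-3-3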
Mcl-1 Bim block: disrupts Bim peptide binding to human Mcl-1; Bead-based flow cytometry, Bim peptide-Mcl-1 binding; inhibition, % at 10 µM; actives 0.1% (n = 190,000); AID 1009; in the data active = inhibition above about 40%;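 note: 0% = no compound tracer wells and 100% = peptide blocker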
Hck-Nef inh: blocks Nef-activated human Hck kinase; Recombinant Hck-YEEI plus Nef, Z-Lyte FRET kinase assay; actives 0.68% (n = 220,000); inhibition, % at 20 µM;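 active = Hck-Nef kinase inhibition above about 50%, limit read from the data; inactive = inhibition below that limit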;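 note: 0% = DMSO with Hck plus Nef and 100% = Hck alone without Nef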
Target sequence (P08631 whole entry, looked up): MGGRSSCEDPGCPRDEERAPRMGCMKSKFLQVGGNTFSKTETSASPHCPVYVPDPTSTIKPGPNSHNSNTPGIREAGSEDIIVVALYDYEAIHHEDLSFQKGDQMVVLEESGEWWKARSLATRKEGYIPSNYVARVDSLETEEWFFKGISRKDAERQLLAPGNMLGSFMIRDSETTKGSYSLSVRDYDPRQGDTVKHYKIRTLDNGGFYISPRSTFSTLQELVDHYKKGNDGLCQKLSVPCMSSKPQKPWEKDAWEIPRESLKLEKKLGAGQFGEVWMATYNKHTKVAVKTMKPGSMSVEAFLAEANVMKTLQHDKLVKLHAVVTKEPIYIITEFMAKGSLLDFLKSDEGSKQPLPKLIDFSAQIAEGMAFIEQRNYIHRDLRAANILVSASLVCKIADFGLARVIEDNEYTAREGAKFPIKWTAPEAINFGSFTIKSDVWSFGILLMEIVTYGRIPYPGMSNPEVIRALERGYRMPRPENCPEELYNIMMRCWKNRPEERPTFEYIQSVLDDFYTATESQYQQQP
* marks the source's active call; other numbers are inactive results; i = inactive; . = no result given; + = active, no number.

SMILES | Mcl1-Bid inh | Pf gametocyte | Mcl1 Noxa PPI | 14-3-3 Bad PPI | Mcl-1 Bim block | Hck-Nef inh
Cc1c(OCC(=O)OC(C)(C)C)ccc2c3c(c(=O)oc12)CCC3 | -7 | 0 | 6 | -2 | 2 | 0
O=C(NCCNC1CCN(Cc2ccccc2)CC1)c1cccs1 | 8 | . | 7 | 71* | -1 | 7
COc1ccc(N/C(=C(/C(Cl)=C(Cl)Cl)[N+](=O)[O-])n2nnc3ccccc32)cc1OC | 75* | . | 36 | 24 | 2 | 3
C/C(=N\NC(=O)c1cc2ccccc2cc1O)c1cc2ccccc2o1 | -32 | 2 | 10 | -11 | . | 8
COc1cccc2c(=S)c(CCC(C)=O)c(C)[nH]c12 | 9 | 12 | 100* | 6 | -3 | 6
O=C(COC(=O)CCCN=C1NS(=O)(=O)c2ccccc21)NC(=O)NC1CCCC1 | -20 | 20 | 12 | -20 | 102* | 10
C/C=C\C=C/C(=O)Nc1cccc(C2=NOC3(C2)C[C@H](C(N)=O)N(C(=O)Cc2ccc([N+](=O)[O-])cc2)C3)c1 (some centres undefined) | 6 | 12 | 65* | 3 | . | 5
Cc1cccnc1NC(=S)NC(=O)/C=C/c1ccco1 | -30 | -7 | -4 | -1 | 0 | -2
Cc1cccc(/C=C/c2nc3ccccc3c(=O)n2Cc2ccccc2)c1 | 1 | . | 5 | 2 | 15 | 2
COC(=O)CN1C(=O)[C@H]2[C@@H](c3ccc(C)o3)N3C(=O)CN(Cc4ccccn4)C(=O)[C@@]3(C)[C@H]2C1=O | . | 1 | . | . | . | .
COc1ccc(NC(=O)c2[nH]ncc2[N+](=O)[O-])cc1 | 80* | 7 | 5 | -11 | 1 | 18
C=CCn1c(=O)c(C#N)cc2c(=O)n3ccccc3nc21 | . | . | . | . | 9 | 155*
COc1ccc(/C=C2\SC(=O)N(CC(=O)NNC(=O)c3ccccc3O)C2=O)cc1 | 48 | -9 | 53* | 62 | -2 | 12
c1ccc(Oc2cccc(OCCn3cncn3)c2)cc1 | 59* | . | 32 | 65 | -1 | 1
Cc1cc(N2CCCC2)nc2ccc(NC(=S)NC(C)C)cc12 | -25 | 12 | 61* | -5 | -2 | -12
COc1ccc(-c2oc3cc(O)c(OC)c(O)c3c(=O)c2OC)cc1 | -72 | . | 1 | -1 | . | 37
NS(=O)(=O)c1ccc(-c2ccc(/C=N/NC(=O)c3ccc([N+](=O)[O-])cc3)o2)cc1 | 1 | -16 | 27 | 1 | . | 7
CSc1nc2cc(C)nn2c(-c2ccccc2)c1C#N | -7 | -4 | -10 | 94* | . | 3
CN(C)c1ccc(C(CNC(=O)c2ccccc2)c2c[nH]c3ccccc23)cc1 (centres undefined) | -1 | 5 | 68* | 3 | -2 | 6
Cc1cc(C(=O)CSc2nnc(-c3ccccc3)n2C)c(C)n1C | -99 | 3 | 17 | -9 | -4 | 0
O=C(CNS(=O)(=O)c1ccc(C(=O)N2CCCCC2)cc1)N1CCCCC1 | -8 | . | 8 | 9 | -5 | -10
COc1ccc2[nH]c(C)cc(=O)c2c1 | 23 | . | 13 | 8 | 0 | -7
COC(=O)Cc1ccc(NC(=S)N2CCN(c3cc(Cl)ccc3C)CC2)cc1 | -40 | -10 | 6 | -13 | 1 | -3
CCN(CC)c1nc(N)nc(N(c2ccccc2)c2ccccc2)n1 | -4 | . | -4 | 0 | 79* | 1
C/C(CC(=O)NC(C)(C)C)=N\NC(=O)c1ccccc1N | 0 | 19 | 5 | -1 | 0 | 15
SMILES | Mcl1-Bid inh | Pf gametocyte | Mcl1 Noxa PPI | 14-3-3 Bad PPI | Mcl-1 Bim block | Hck-Nef inh
O=C1CS/C(=N\C(=O)N2c3ccccc3Sc3ccccc32)N1 | 0 | -22 | 69* | -8 | -1 | 1
CS(=O)(=O)N(CC(=O)Nc1ccc2c(c1)OCO2)c1ccc2c(c1)OCO2 | -20 | . | 17 | 12 | -1 | 0
COc1ccccc1N1CCN(C(=O)c2ccc3nc(-c4ccco4)c(-c4ccco4)nc3c2)CC1 | -45 | -1 | 63* | -9 | -5 | 4
O=C(NNC(=O)c1ccncc1)c1ccncc1 | -34 | -5 | -4 | -2 | -3 | 1
Cc1cc(C)n2nc3nc(N4CCCCC4)nc(-c4ccco4)c3c2n1 | -23 | . | 66* | 1 | 1 | .
CCN(c1ccc(NC(=O)COC(=O)c2cccs2)cc1)C(C)C | -44 | . | 87* | -8 | 0 | 1
Cc1cc([N+](=O)[O-])c(C)cc1-c1ccc(/C=N/NC(=O)Cn2nnnc2N)o1 | 53* | -2 | 55* | 88* | 1 | 53*
COCCCN(C(=O)Nc1cccc(Cl)c1)C(C)c1ccccn1 (centres undefined) | -8 | 15 | 10 | 73* | -3 | 0
COC(=O)c1ccc(CSc2nc(-c3ccccc3)cs2)o1 | -4 | -6 | 80* | -11 | -2 | 0
COC(=O)C1=NN(C(=O)c2ccc(Cl)cc2)C(O)(c2ccccc2)C1 (centres undefined) | -45 | . | 3 | 3 | -4 | -1
COC(=O)c1c(NC(=S)Nc2ccc(CC(=O)O)cc2)sc(C)c1C | -81 | . | 72* | -17 | -5 | 8
S=c1[nH]nc([C@@H]2C[C@H]2c2ccccc2)n1-c1ccccc1 | -38 | 32 | 29 | -4 | -5 | 3
Cc1ccccc1-n1c(=O)c(C#N)cc2c(=O)n3ccccc3nc21 | -21 | 19 | 33 | -3 | 4 | +
COc1ccccc1C(=O)NC(=S)NNC(=O)c1sc2ccccc2c1Cl | 73* | -11 | 48 | 38 | -2 | 0
O=S(=O)(Nc1ccncc1Cl)c1ccc2ccccc2c1 | -17 | 19 | -3 | 72* | 0 | 18
O=C(O)c1ccccc1-c1ccc(/C=C2\SC(=O)N(c3ccccc3)C2=O)o1 | . | -5 | . | . | . | .
Cc1ccc2c(c1)C1CCCC3C1N2CC(=O)N3Cc1ccccc1 (centres undefined) | -55 | . | 51* | -15 | -3 | 2
CCc1cc(=O)oc2cc(C)c(CN3CCCC3)c(O)c12 | -16 | 5 | 45 | -11 | 2 | 1
COc1ccc(S(N)(=O)=O)cc1-c1nnc2c3ccccc3c(C)nn12 | . | -3 | . | . | . | .
CCCCNC(=O)c1cc(C)nc2ccccc12 | -6 | -21 | 3 | 1 | . | 6
COc1ccccc1N1CCN(Cc2c[nH]c3ccccc23)CC1 | -25 | -16 | 7 | -20 | . | 13
NC(=O)CC[C@@H]1NC(=O)[C@H](CO)NC(=O)c2cc([N+](=O)[O-])cc(I)c2NCCC[C@@H](C(N)=O)NC(=O)[C@H](Cc2ccc(O)cc2)NC1=O | 41 | 5 | 62* | 5 | 0 | -8

Bioassay records (PubChem BioAssay)
